Screen size: about 16,000 compounds; about 5,800 (36%) were called active. Another 23% or so got no clear call; they are omitted. The call rests on the fitted dose curve; in most records, active means well fitted curve in the direction sought with a large enough effect; inconclusive means small, poorly fitted or top-dose-only effect, or effect the other way; inactive means no such curve, though single readings can be large or run the other way. This is one part of the list.
Molecular target: Cytochrome P450 2C19 (Homo sapiens) (UniProt P33261)
Assay: Cytochrome panel assay with activity outcomes
Conditions: recombinant CYP, pro-luciferin dealkylation, luminescence, p450-cyp2c19; series mostly up to 57.1 µM; activity, negative = inhibition: at the top concentration
On the % scale 0 is the no-effect control and ±100 the full control effect.

Cytochrome P450 2C19 (Homo sapiens), sequence (P33261 whole entry, looked up): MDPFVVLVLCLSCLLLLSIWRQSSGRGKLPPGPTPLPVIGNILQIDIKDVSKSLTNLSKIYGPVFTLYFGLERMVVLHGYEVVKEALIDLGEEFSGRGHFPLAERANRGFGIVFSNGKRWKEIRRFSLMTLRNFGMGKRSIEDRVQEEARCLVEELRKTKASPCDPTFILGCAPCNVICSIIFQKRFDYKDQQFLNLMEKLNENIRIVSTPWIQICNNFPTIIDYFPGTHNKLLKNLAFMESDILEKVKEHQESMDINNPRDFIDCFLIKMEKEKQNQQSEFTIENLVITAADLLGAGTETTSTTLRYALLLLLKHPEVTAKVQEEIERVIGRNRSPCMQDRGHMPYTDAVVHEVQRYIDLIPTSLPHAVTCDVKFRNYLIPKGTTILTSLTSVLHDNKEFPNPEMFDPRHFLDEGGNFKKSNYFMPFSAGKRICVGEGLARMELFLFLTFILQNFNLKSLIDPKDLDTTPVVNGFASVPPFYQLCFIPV

activity, negative = inhibition, inactive:
COc1cc(C)cc2c(-c3c(O)cc(O)c4c3C[C@H](C)N[C@@H]4C)cc(-c3cc(-c4c(O)cc(O)c5c4C[C@H](C)N[C@@H]5C)c4cc(C)cc(OC)c4c3O)c(O)c12 -31.6% [at 11.4 µM]
O=C(O)c1cc(C(=O)O)nc(C(=O)O)c1 3.49% [at 11.4 µM]
O=C(O)[C@H]([C@H]1NCCS1)N1Cc2ccccc2C1 -31.8% [at 11.4 µM]
COc1ccc2c(c1)Cc1cc(N=[N+]([O-])c3ccc4c(c3)Cc3cc(OC)ccc3-4)ccc1-2 -35.1% [at 11.4 µM]
C=CCNC(=S)Nc1ccc2nc(C)c(C)nc2c1 -19.7%
O=C(O)CSCCc1ccccc1 6.64% [at 11.4 µM]
COc1cccc([C@H]2Oc3ccc(OC)cc3/C(=N\OC[C@@H](O)[C@@H]3O[C@@H]4OC(C)(C)O[C@@H]4[C@H]3O)[C@@H]2O)c1 -33% [at 11.4 µM]
Cc1cc(C)n(-c2ccc(F)cc2)c(=O)c1C(=O)O 10.6%
COCCNC(=O)C1CC(c2cccc(OC)c2)=NO1 (centres undefined) -24.6%
c1ccc(CCc2cccnc2)nc1 -11.1% [at 11.4 µM]
O=c1nc2ccccc2c2n1CC(CN1CCN(c3cccc(Cl)c3)CC1)N2 (centres undefined) -22.4%
CCOCCCN1C(=O)CN(C2CCCCC2)C(=O)C1c1ccc(OCC)c(OC)c1 (centres undefined) -25.7%
COC(=O)N1CCC2(CC1)CCN(c1ccncc1)CC2 40%
CN(CCO)c1nc(N)c2c(N)nc3c(c2c1C#N)CC(=O)N3C1CCCC1 -14.8%
CN(C)C(=O)c1ccc(-c2ccc3ncnc(Nc4ccccc4)c3c2)cc1 32.7%
Cc1cc(NC(=O)CN2C(=O)NC(C)(c3ccc(OC(F)F)cc3)C2=O)no1 (centres undefined) -9.86%
N#CCCn1c(=O)c(-c2cccc(C#N)c2)nc2cnc(N3CCOCC3)nc21 -0.444%
Cc1noc(C)c1C(=O)N1CCC2(CCCN(c3ccncc3)C2)CC1 20%
CC(C)(C)N1C(=O)[C@H]2[C@@H]3[C@H](O)C=CC(=O)[C@H]3CC[C@H]2C1=O 23.7% [at 11.4 µM]
CC12CC[C@@H]3c4ccc(OP(=O)(O)O)cc4CCC3C1CCC2=O (some centres undefined) -12.5% [at 11.4 µM]
COc1ccc(C(=O)OC(C)CN2CCN(C)CC2)cc1OC (centres undefined) -16.7%
N[C@@H](CSCc1ccccc1)C(=O)O -4.77% [at 11.4 µM]
O=c1c(-c2cccs2)nc2cnc(Oc3ccccc3)nc2n1Cc1cccs1 6.36%
COc1ccc(Oc2ncc3ncc(=O)n(C[C@H]4CCCO4)c3n2)cc1 -37%

AC50, active:
Clc1ccc(SCc2cc(-c3ccccc3)no2)cc1 1.12 µM
Cc1cc2ccccn2c1C(=O)c1ccc(Cl)cc1 1.26 µM
O=C(CSc1ccc(Cl)cc1)Nc1cccc(-c2nc3ncccc3o2)c1 8.91 µM
Cc1cc(C)c(C#N)c(OCC(=O)c2ccc(Br)cc2)n1 3.16 µM
COc1cc(CNCc2cccs2)ccc1OCC(=O)NC(C)(C)C 14.1 µM
CC1(C)CC(=O)C2=C(C1)Nc1cc3c(cc1C2c1ccc(F)cc1)OCO3 (centres undefined) 4.47 µM
c1csc(CNc2ncncc2-c2ccc3c(c2)OCO3)c1 0.794 µM
COc1ccccc1N1CCN(C(=O)C(NS(=O)(=O)c2cccs2)c2ccccc2)CC1 (centres undefined) 3.16 µM
O=C(Nc1ccccc1)c1ccccc1CC[N+](=O)[O-] 17.8 µM
COc1ccc(-c2cc(C(=O)Nc3nc4c(C)cccc4s3)c3ccccc3n2)cc1OC 2.51 µM
Cc1ccc(C)n1N1C(=O)/C(=C\c2ccc(Cl)cc2)SC1=S 7.94 µM
Cc1ccc(OCCNC(=O)c2cncc(Br)c2)cc1C 6.31 µM
O=C(COc1ccccc1C(=O)N/N=C\c1ccc(O)c(O)c1)N/N=C/c1ccc(O)c(O)c1 15.8 µM
CCCCOC(=O)C1=C(C)Nc2ncnn2C1c1cc(OC)ccc1OC (centres undefined) 20 µM
Cc1ccccc1Cn1cc(NC(=O)CSc2nc3c(c(C(F)(F)F)n2)CCc2ccccc2-3)cn1 3.98 µM
COC(=O)c1cc(/C=C/c2ccccc2)on1 35.5 µM
c1ccc2c(c1)ncn2-c1ccc(-c2ccnc(-c3ccncc3)n2)cc1 0.2 µM
CCOC(=O)CSC1=C(C#N)C(c2sccc2C)C(C(C)=O)=C(C)N1 (centres undefined) 1.78 µM
CCOC(=O)c1cc(NC(=O)c2ccc(OC)cc2)c(=O)oc1-c1ccccc1 2.82 µM
Cc1cccc(C(=O)N2CCN(c3ccc([N+](=O)[O-])c(NCc4ccco4)c3)CC2)c1 7.94 µM

From PubChem BioAssay AID1851 (National Center for Advancing Translational Sciences (NCATS), 2009)
